Results: the supplement of paper PMC9446081
± gives the standard deviation of the averaged measurements.

Tests used:
Experiment in all cases: relative enzymatic activity vs untreated control (fraction); higher = less inhibition
Conditions in all cases: 100 µM; incubation time: 2 h at 37 C
DNA gyrase = system: DNA gyrase
Experimental: (§1)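 In vitro enzymatic inhibition assays (ProFoldin kits) for 12 purified essential E. coli enzymes or complexes, each treated with 218 active antibacterial compounds at 100 µM for 2 h at 37°C. Read-outs were fluorescence or absorbance (phosphate detection, dye binding), converted to activity via standard curves and expressed relative to untreated DMSO controls.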

DNA helicase = DNA helicase (UniProt P0ACB1)
Experimental: as §1

DNA ligase = DNA ligase (UniProt B1XA82)
Experimental: as §1

DNA polymerase = DNA polymerase (UniProt P10443)
Experimental: as §1

DNA primase = DNA primase (UniProt P0ABS7)
Experimental: as §1

GlmU = GlmU (UniProt A7ZTU1)
Experimental: as §1

Guanlyate kinase = Guanlyate kinase (UniProt Q0TBG1)
Experimental: as §1

MurA = MurA (UniProt Q3YX52)
Experimental: as §1

MurD = molecular target: T1, MurD (UniProt P14900)
T1 sequence (whole entry): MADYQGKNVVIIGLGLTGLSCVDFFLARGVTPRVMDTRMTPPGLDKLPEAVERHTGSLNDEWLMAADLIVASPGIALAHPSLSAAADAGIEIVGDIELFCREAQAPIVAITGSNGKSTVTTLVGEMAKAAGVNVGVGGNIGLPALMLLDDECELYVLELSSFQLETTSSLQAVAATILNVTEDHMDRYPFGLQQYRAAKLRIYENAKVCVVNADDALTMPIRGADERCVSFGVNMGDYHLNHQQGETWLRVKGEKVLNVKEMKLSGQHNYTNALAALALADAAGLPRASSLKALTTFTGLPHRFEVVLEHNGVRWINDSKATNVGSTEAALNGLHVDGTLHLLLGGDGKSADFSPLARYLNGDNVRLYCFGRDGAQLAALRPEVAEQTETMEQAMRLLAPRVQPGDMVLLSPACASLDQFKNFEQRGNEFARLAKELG
Experimental: as §1

MurF = molecular target: T2, MurF (UniProt P11880)
T2 sequence (whole entry): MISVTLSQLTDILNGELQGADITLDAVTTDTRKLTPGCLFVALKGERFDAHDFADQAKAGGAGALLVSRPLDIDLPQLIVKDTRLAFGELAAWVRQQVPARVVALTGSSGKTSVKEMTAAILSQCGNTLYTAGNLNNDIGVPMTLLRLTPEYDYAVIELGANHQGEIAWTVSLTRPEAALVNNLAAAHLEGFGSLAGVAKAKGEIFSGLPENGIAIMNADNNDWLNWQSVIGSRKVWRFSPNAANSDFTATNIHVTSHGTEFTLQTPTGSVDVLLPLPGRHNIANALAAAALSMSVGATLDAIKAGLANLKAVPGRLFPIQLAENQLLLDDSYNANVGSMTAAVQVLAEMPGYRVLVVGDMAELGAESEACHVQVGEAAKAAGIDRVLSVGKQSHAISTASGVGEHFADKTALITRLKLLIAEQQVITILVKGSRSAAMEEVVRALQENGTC
Experimental: as §1

RNA polymerase = system: RNA polymerase
Experimental: as §1

Chain of Guanlyate kinase (Q0TBG1 whole entry): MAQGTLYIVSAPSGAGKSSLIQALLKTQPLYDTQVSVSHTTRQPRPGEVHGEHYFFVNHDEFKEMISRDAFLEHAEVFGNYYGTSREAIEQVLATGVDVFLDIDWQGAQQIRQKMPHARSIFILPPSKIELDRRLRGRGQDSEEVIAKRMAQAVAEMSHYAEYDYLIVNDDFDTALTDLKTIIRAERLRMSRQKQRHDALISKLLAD
Chain of MurA (Q3YX52 whole entry): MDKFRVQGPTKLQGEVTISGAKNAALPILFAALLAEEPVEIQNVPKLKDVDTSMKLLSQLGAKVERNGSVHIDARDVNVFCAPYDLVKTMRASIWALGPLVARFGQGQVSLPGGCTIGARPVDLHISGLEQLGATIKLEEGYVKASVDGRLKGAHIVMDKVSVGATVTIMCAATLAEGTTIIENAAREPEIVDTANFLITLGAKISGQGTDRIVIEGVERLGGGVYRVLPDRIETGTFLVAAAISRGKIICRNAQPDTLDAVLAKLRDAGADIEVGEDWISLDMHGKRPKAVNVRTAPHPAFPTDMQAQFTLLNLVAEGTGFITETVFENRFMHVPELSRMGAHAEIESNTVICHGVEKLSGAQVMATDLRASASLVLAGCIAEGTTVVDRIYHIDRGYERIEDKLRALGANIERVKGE
Chain of DNA polymerase (P10443 whole entry): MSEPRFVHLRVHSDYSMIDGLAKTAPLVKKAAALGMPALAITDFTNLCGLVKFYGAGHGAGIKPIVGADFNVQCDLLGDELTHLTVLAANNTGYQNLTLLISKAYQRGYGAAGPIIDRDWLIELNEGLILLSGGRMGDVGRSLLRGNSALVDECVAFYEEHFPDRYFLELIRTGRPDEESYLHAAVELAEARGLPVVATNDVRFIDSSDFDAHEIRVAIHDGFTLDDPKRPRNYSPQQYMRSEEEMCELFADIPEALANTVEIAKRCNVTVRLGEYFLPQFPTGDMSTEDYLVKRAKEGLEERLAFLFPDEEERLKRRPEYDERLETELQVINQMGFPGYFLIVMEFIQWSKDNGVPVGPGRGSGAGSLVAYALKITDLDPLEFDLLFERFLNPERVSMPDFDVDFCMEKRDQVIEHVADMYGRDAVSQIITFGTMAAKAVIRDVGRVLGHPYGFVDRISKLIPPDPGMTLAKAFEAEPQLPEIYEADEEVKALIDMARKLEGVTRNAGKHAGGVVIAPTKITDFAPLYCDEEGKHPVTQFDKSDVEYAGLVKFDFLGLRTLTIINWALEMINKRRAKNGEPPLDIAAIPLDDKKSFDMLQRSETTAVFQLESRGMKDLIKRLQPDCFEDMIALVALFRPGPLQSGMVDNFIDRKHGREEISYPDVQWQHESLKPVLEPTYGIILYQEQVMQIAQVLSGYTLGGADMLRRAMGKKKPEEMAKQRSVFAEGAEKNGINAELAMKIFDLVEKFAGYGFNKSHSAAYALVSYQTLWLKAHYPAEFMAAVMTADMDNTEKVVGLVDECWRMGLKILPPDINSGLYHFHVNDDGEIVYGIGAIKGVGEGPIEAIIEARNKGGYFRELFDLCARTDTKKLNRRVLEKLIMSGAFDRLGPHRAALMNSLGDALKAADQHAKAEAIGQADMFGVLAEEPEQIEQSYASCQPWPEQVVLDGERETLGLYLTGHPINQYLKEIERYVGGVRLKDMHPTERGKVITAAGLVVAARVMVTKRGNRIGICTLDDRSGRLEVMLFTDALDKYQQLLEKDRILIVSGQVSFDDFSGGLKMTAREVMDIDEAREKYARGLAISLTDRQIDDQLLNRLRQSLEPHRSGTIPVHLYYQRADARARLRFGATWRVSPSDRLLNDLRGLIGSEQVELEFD
Chain of DNA primase (P0ABS7 whole entry): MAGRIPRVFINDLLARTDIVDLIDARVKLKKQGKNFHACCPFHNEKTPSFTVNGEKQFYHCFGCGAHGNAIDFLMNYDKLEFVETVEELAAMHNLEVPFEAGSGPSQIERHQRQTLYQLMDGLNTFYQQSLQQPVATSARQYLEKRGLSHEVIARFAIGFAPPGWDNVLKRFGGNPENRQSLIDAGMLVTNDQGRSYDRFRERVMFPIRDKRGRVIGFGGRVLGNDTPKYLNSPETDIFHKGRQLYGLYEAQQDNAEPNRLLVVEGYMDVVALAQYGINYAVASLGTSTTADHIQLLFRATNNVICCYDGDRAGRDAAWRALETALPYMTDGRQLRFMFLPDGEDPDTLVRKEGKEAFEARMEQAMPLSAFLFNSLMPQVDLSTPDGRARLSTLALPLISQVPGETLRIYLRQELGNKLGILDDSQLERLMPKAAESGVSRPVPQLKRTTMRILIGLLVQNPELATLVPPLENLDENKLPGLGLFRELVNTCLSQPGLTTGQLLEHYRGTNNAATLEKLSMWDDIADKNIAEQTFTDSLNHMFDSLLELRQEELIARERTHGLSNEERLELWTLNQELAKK
Chain of GlmU (A7ZTU1 whole entry, looked up): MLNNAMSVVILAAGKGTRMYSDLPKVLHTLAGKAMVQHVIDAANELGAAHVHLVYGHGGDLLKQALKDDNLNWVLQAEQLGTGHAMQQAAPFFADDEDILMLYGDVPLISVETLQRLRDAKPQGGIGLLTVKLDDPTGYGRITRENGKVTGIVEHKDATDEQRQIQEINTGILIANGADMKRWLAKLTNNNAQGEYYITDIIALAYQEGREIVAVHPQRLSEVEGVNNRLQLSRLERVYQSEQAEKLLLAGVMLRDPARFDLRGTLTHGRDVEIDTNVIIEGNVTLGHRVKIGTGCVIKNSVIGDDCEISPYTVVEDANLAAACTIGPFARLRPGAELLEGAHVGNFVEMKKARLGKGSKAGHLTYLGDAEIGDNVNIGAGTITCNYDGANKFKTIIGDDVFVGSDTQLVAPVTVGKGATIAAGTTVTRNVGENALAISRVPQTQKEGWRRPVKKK
Chain of DNA helicase (P0ACB1 whole entry): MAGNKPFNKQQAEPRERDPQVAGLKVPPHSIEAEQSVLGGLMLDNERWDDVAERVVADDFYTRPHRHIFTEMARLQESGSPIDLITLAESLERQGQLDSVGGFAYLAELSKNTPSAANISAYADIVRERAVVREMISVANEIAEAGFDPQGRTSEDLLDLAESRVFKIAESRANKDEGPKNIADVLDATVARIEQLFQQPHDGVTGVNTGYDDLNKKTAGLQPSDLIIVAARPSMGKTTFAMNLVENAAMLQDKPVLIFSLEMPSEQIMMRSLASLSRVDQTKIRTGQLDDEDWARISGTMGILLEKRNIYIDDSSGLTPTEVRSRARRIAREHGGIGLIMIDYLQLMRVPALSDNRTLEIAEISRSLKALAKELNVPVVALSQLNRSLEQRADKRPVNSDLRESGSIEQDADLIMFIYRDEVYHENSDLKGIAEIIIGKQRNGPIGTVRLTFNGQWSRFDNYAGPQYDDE
Chain of DNA ligase (B1XA82 whole entry): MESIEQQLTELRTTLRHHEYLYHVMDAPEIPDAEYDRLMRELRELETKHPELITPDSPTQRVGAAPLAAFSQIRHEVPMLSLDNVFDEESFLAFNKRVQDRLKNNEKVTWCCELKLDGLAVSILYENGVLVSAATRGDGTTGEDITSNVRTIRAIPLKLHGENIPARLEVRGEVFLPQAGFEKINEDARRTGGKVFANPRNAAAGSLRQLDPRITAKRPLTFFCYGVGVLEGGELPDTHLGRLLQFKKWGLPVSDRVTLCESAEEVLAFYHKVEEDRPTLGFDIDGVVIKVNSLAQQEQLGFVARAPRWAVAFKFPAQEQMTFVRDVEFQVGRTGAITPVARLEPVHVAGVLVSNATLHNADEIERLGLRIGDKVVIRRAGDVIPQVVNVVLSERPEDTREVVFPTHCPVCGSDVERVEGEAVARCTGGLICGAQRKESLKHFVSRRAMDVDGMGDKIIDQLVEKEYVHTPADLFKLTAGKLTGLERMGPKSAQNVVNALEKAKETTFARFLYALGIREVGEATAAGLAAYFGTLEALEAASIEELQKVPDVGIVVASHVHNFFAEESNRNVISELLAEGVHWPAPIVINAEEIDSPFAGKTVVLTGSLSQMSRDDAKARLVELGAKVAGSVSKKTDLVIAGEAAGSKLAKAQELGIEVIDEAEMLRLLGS

Compound	relative enzymatic activity (DNA gyrase)	relative enzymatic activity (DNA helicase)	relative enzymatic activity (DNA ligase)	relative enzymatic activity (DNA polymerase)	relative enzymatic activity (DNA primase)	relative enzymatic activity (GlmU)	relative enzymatic activity (Guanlyate kinase)	relative enzymatic activity (MurA)	relative enzymatic activity (MurD)	relative enzymatic activity (MurF)	relative enzymatic activity (RNA polymerase)
NCC1OC(OC2C(N)CC(N)C(OC3OC(CO)C(O)C(N)C3O)C2O)C(N)C(O)C1O.O=S(=O)(O)O (stereo not drawn)	0.685 ± 0.063	0.381 ± 0.53	0.834 ± 0.15	0.924 ± 0.43	0.539 ± 0.052	0.956 ± 0.069	0.589 ± 0.046	0.257 ± 0.04	0.647 ± 0.44	0.958 ± 0.17	0.537 ± 0.016
CCC1OC(=O)C(C)C(=O)C(C)C(OC2OC(C)CC(N(C)C)C2O)C(C)(OC)CC(C)C(=O)C(C)C2N(CCCCn3cnc(-c4cccnc4)c3)C(=O)OC12C (stereo not drawn)	0.862 ± 0.39	0.396 ± 0.024	1.1 ± 0.3	1.24 ± 0.3	0.854 ± 0.012	0.9359 ± 0.0057	0.967 ± 0.099	0.668 ± 0.05	0.525 ± 0.34	0.799 ± 0.13	0.822 ± 0.037
COC1C=COC2(C)Oc3c(C)c(O)c4c(O)c(c(C=NN5CCN(C6CCCC6)CC5)c(O)c4c3C2=O)NC(=O)C(C)=CC=CC(C)C(O)C(C)C(O)C(C)C(OC(C)=O)C1C (stereo not drawn)	0.305 ± 0.28	0.66 ± 0.082	0.866 ± 0.13	0.952 ± 0.37	0.647 ± 0.093	0.259 ± 0.016	0.435 ± 0.013	0.144 ± 0.12	0.132 ± 0.046	0.4854 ± 0.0039	0.0856 ± 0.00076
CO/N=C1\CN(c2nc3c(cc2F)c(=O)c(C(=O)O)cn3C2CC2)C[C@@H]1CN	0.0916 ± 0.13	0.4747 ± 0.0033	0.891 ± 0.14	0.53 ± 0.72	0.751 ± 0.05	0.979 ± 0.019	0.738 ± 0.26	0.631 ± 0.21	0.572 ± 0.38	0.964 ± 0.17	0.807 ± 0.074
CC1C(NC(=O)C(=NOC(C)(C)C(=O)O)c2csc(N)n2)C(=O)N1S(=O)(=O)O (stereo not drawn)	0.879 ± 0.42	0.582 ± 0.14	1.36 ± 0.2	0.711 ± 0.38	0.832 ± 0.01	0.903 ± 0.016	0.908 ± 0.068	0.798 ± 0.071	0.589 ± 0.39	0.948 ± 0.24	0.844 ± 0.071
O=C(NC(CO)C(O)c1ccc([N+](=O)[O-])cc1)C(Cl)Cl (stereo not drawn)	1.08 ± 0.086	0.453 ± 0.012	0.947 ± 0.19	1.34 ± 0.4	0.725 ± 0.2	0.972 ± 0.052	1.04 ± 0.047	0.8 ± 0.18	0.548 ± 0.34	0.96 ± 0.2	0.86 ± 0.028
NC(=O)[C@@H]1CC[C@@H]2CN1C(=O)N2OS(=O)(=O)O	0.771 ± 0.26	0.552 ± 0.18	0.834 ± 0.21	0.501 ± 0.71	0.803 ± 0.037	0.998 ± 0.01	0.947 ± 0.072	0.699 ± 0.17	0.604 ± 0.42	0.976 ± 0.22	0.809 ± 0.13
CCn1cc(C(=O)O)c(=O)c2cc(F)c(N3CCN(C)CC3)cc21.CS(=O)(=O)O	0.0308 ± 0.043	0.573 ± 0.14	1.16 ± 0.29	1.27 ± 0.33	0.843 ± 0.025	0.944 ± 0.037	0.919 ± 0.11	0.696 ± 0.11	0.589 ± 0.41	1.109 ± 0.0024	0.862 ± 0.089
